Results on 43 molecules are retold here after PubChem BioAssay AID1259417 (TB Discovery Research, Infectious Disease Research Institute, 2018).

The test is described as follows: M. tuberculosis growth inhibition, HTS (AID 1259417).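 Also: bacteria grown with compound for 5 days at 37 °C.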 The following applies: stronger effect = higher value, concentration not given here.
[1] abbreviates: M. tuberculosis DsRed fluorescence growth inhibition.
[2] abbreviates: M. tuberculosis growth inhibition.

Out of some 1,100 compounds screened, about 760 (69%) were called active. No rule for the calls is given here. So high a share suggests a set chosen from earlier hits. The list shows a part of the results.

Usually inhibition stands for the relative decrease from the control value, in per cent. With `C=CCc1cc(C)ccc1OCCCn1ccnc1`, the inhibition by setting is: under setting [1], 92.4% (active); under setting [2], 97.1%.
On to `CCCCCn1c(NCc2ccc(N(C)C)cc2)nc2ccccc21`, for which the inhibition under setting [1] is -0.00251% (inactive) and the inhibition under setting [2] was -15.7%.
The like results for `O=C(Nc1nc2c(Cl)cccc2s1)c1ccc([N+](=O)[O-])o1` were, in that order, -3.76% (inactive) and 28.2%.
The like results for `Cc1cccc(C(=O)Nc2nnc(C3=COCCO3)o2)c1` were, in that order, 8.04% (inactive) and 3.45%.
The like results for `COC(=O)CSc1nc(N)c2c3c(sc2n1)CCCC3` were, in that order, 44.7% (active) and 75%.
As to `CC(C)(C)c1ccc(Cn2cnc([N+](=O)[O-])n2)cc1`, the inhibition is, setting by setting: under setting [1], 98.3% (active); under setting [2], 96.6%.
In the case of `Cc1ccccc1Nc1nc(NCc2ccco2)c2ccccc2n1`, the inhibition runs as follows: under setting [1], -6.74% (inactive); under setting [2], -22.5%.
For `CCn1c(COc2cccc3ccccc23)nnc1SCC(=O)OC1CCCCC1`, in that order: 42.4% (active) and 80.7%.
The like results for `COc1ccc(CNC(=O)c2c(C)nc3ccccn23)cc1` were, in that order, 99.4% (active) and 100%.
Turning to `Cc1cccc(OCc2nnc(SCC(=O)NCCc3ccccc3)o2)c1`, the inhibition reads like this: under setting [1], 92.7% (active); under setting [2], 74.5%.
Take `O=c1[nH]c(C=Cc2cccc3ccccc23)nc(O)c1[N+](=O)[O-]`: the inhibition was 3.53% (inactive) under setting [1] and 9.27% under setting [2].
For `CC(=O)Oc1cccc2ccc(C=Cc3cccc(Br)c3)nc12`, in that order: 87.4% (active) and 84%.
Take `COC(=O)CSc1nc(-c2ccccc2)c2c(c1C#N)CCCC2`: the inhibition was -3.83% (inactive) under setting [1] and -16.2% under setting [2].
Turning to `CCOC(=O)Cn1nnc(-c2ccc(OCc3ccccc3C)cc2)n1`, the inhibition is 91.8% (active) under setting [1] and 96.9% under setting [2].
For `Cc1ccc(NC(=O)C(=O)NNC(=O)c2ccco2)cc1Cl`, in that order: 6.77% (inactive) and 7.85%.
The like results for `O=C(NC12CC3CC(CC(C3)C1)C2)N1CCN(c2cccc(C(F)(F)F)c2)CC1` were, in that order, 100% (active) and 94.4%.
For `Cc1cc(Nc2ccc(C)c(Cl)c2)n2ncc(-c3ccccc3)c2n1`, in that order: -7.72% (inactive) and 1.18%.
Consider `CC1=Nc2c(ccc3cccnc23)C1(C)C`, for which the inhibition runs as follows: under setting [1], 8.5% (active); under setting [2], 35.9%.
The like results for `O=C(NCc1cccs1)c1cc2n(n1)C(C(F)(F)F)CC(c1ccc3c(c1)OCO3)N2` (stereo unspecified) were, in that order, 2.08% (inactive) and -5.24%.
For the molecule `Clc1ccc(OCCCCCn2ccnc2)c(Cl)c1`, the inhibition was 100% (active) under setting [1] and 99.3% under setting [2].
For `Nc1c(C(=O)Nc2ccc(Br)cc2)sc2nc3c(c(-c4cccs4)c12)CCCC3`, in that order: 5.67% (inactive) and -16.7%.
For `CC(C)CC(=O)NC(c1ccc(Cl)cc1Cl)c1c(O)ccc2ccccc12` (stereo unspecified), in that order: 5.28% (inactive) and 21%.
Regarding `O=C(CSc1nc2cc(Cl)ccc2o1)NCCc1ccccc1`, the inhibition reads like this: under setting [1], 85.8% (active); under setting [2], 53%.
For the molecule `Cc1oc2c(c1C(=O)Nc1cccc3ccccc13)CCCC2`, the inhibition is 13.4% (inactive) under setting [1] and 21.7% under setting [2].
`Cc1ccc(-c2ccc(OCC(=O)OCc3ccccc3)cc2)cc1`: the inhibition reads like this: under setting [1], 53.2% (active); under setting [2], 82.9%.
The like results for `COc1cccc(OCC(=O)c2ccc(Br)cc2)c1` were, in that order, -3.18% (inactive) and -10.7%.
Take `COC(=O)COc1ccc(NC(=O)c2ccccc2Br)cc1`: the inhibition is 76.3% (active) under setting [1] and 91.1% under setting [2].
With `Cc1ccc(-c2nnc(NC(=O)CCOc3ccccc3)o2)c(C)c1`, the inhibition is, setting by setting: under setting [1], 61.8% (active); under setting [2], 78.2%.
For `COc1nc(SC)nc2sc3c(c12)CCC3`, the inhibition by setting is: under setting [1], 98.3% (active); under setting [2], 99.3%.
For `COc1ccc(-c2nc(NC(=O)c3ccccc3)n[nH]2)cc1OC`, in that order: 97.2% (active) and 96.7%.
For `COc1ccc(Cl)c2sc(N(CCCn3ccnc3)C(=O)c3cccs3)nc12`, the inhibition under setting [1] is 59.9% (active) and the inhibition under setting [2] amounted to 61.3%.
The like results for `CCc1cccc2sc(N(CCCn3ccnc3)C(=O)c3cccs3)nc12` were, in that order, 88.1% (active) and 97.7%.
The like results for `CC(C)OC(=O)CSc1nnc(-c2ccc(Cl)cc2Cl)o1` were, in that order, 73% (active) and 86.2%.
The like results for `COc1cc(C(=O)Nc2sc3c(c2C(=O)NCC2CCCO2)CCC3)cc(OC)c1OC` (stereo unspecified) were, in that order, -3.52% (inactive) and -31.7%.
Turning to `CC(=N/N=C1\NC(=O)C(Cc2ccc(F)cc2)S1)c1ccc(Cl)cc1` (stereo unspecified), the inhibition reads like this: under setting [1], 8.19% (inactive); under setting [2], -27.8%.
On to `CC1CCCN(CCC(=O)c2ccc(Br)cc2)C1` (stereo unspecified), for which the inhibition is, setting by setting: under setting [1], 72.2% (active); under setting [2], 84.5%.
The like results for `Cc1ccc(OCC(O)CN2CCN(CC(O)COc3ccc(C)cc3C)CC2)c(C)c1` (stereo unspecified) were, in that order, 6.73% (active) and 45.2%.
For `COc1ccccc1C(=O)Nc1nnc(-c2cc(C)ccc2C)o1`, in that order: -3.37% (inactive) and -7.24%.
For `Clc1ccc(OCCCCn2ccnc2)cc1Cl`, in that order: 100% (active) and 99.3%.
With `Cc1ccc(-c2nnc(NC(=O)c3c(F)cccc3F)o2)c(C)c1`, the inhibition is 2.49% (inactive) under setting [1] and -10.3% under setting [2].
For `O=C(Nc1nnc(-c2cc(Cl)ccc2Cl)o1)c1ccc(Cl)s1`, in that order: -4.8% (inactive) and -10.4%.
The like results for `N#Cc1ccc(C(=O)Nc2nnc(-c3ccc4c(c3)CCCC4)o2)cc1` were, in that order, 83.6% (active) and 91.1%.
For `Cc1cc(Nc2ccccc2)n(-c2nc3ccccc3[nH]2)n1`, in that order: 86.8% (active) and 93.2%.
